This is one part of a sample in which hits are shown more often than they occur.
Pf Dd2 growth – qHTS Primary assay for Inhibitors of Plasmodium falciparum Dd2 growth in vitro. P. falciparum Dd2 growth, SYBR Green, 72 h. Potency, µM (doses to about 28.9 µM), hits mostly inhibitors. AID 1347417, 2020. 4.3% of 120,000 active; active = well fitted inhibition curve with a large enough effect; also: nearly all actives have a fitted effect of over 65% in size
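Readout: SYBR Green fluorescence, 485 nm excitation, 535 nm emission, after ~16 h lysis at 37C. Before that, Dd2-infected red cells (2.5% hematocrit) grew 72 h with compound, 29 uM top final concentration.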
Large screens that a line does not name were inactive; ! = not active in a repeat.

O=c1c2oc3ccccc3c2n(Cc2ccccc2F)c(=O)n1Cc1ccc2c(c1)OCO2	none
CCn1ccc(C(=O)N2CCCC(CN3CCC(C)CC3)CC2)n1 (stereo not drawn)	none
O=C(c1ccc2c(c1)OCO2)N1CCCC2(C1)NC(=O)N(Cc1ccc(Cl)cc1)C2=O (stereo not drawn)	none
CC(C)CCC(=O)N1CC(C(=O)N(C)C)C2(CCOCC2)C1 (stereo not drawn)	none
CN(C)CC(=O)N1Cc2ccccc2CC2(CCCN(CC3CCNCC3)C2)C1 (stereo not drawn)	none
CCC(CC)NC(=O)C1Cn2cccc2C(=O)N1Cc1ccccc1 (stereo not drawn)	none
Cc1ccc(NC(=O)N2C[C@@H](F)C[C@H]2C(=O)N2CCc3ccccc3C2)cc1C	none
O=C(c1ccc(F)cc1)N1CCC(Oc2cccnc2)C1 (stereo not drawn)	none
Cc1c(C(=O)OC2CCCCCC2)[nH]c2c1C(=O)CC(c1ccc(Cl)cc1)C2 (stereo not drawn)	none
O=C1CC(c2ccccc2)N(Cc2ccncc2)CCCN(C(=O)C2CCCCC2)CCN1 (stereo not drawn)	none
CN1C[C@@H](NC(=O)c2ccc(F)cc2)C[C@H]1c1nc(-c2ccncc2)no1	none
NC(=O)c1ccc(CC2CCN(C(=O)c3cnccn3)CC2)cc1	none
CCOC(=O)C1=C(CNCc2ccc(Cl)cc2)NC(=O)NC1c1ccccc1 (stereo not drawn)	none
NCCc1ccc(CN2C[C@@H]3CC[C@H](C2)N(Cc2ccccc2)C3)cc1	Pf Dd2 growth 11.2µM
O=C(C1CCCC1)N1CCC(Cc2ccccc2)(C(=O)O)CC1	none
Cc1nc(C2CC(O)C2)cc(N2CCC(c3nc(C(C)C)no3)CC2)n1 (stereo not drawn)	none
Cc1cc(C(=O)N2CCC3(CCCN(C(C)C)C3=O)C2)c(-c2ccccc2)o1 (stereo not drawn)	none
O=C(CCCn1cncn1)NC1CC(c2cc(=O)[nH]c(C3CC3)n2)C1 (stereo not drawn)	none
CNC(=O)c1cccc(-c2cnc(Nc3ccc(Cl)cn3)c3c2CCO3)c1	none
CCC(=O)N1CCN(c2nc3c(s2)CC(C(=O)Nc2ccc(OC)c(F)c2)CC3)CC1 (stereo not drawn)	none
Cc1ccc(C(=O)N2CCC(C3CCN(S(C)(=O)=O)CC3)C2)c(=O)[nH]1 (stereo not drawn)	none
CCn1c(CN2CCC(C)CC2)nc2cc(NC(=O)c3cccc([N+](=O)[O-])c3)ccc21	Pf Dd2 growth 6.3µM
Cc1nc(C)c(C)c(N2CCC(Oc3ccc4ccccc4c3)(C(=O)O)CC2)n1	none
CCS(=O)(=O)Nc1ccc(C2(C(=O)NCc3ccc4c(c3)OCO4)CCCCC2)cc1	Pf Dd2 growth 11µM
COc1ccc(C(=O)NC(C(=O)NCC(C)C)C2CCN(C(=O)c3cccc(F)c3)CC2)cc1 (stereo not drawn)	none
CC(C)(C)C(=O)N[C@H]1CO[C@H]2[C@@H]1OC[C@@H]2Nc1nccc(-c2cccc(C#N)c2)n1	none
O=C(NCCc1ccncc1)C1CN(C(=O)c2ccc(F)c(F)c2)CC12CCOCC2 (stereo not drawn)	none
Cc1ccc2c(c1)N1C(=O)OC[C@@H]1CCN(Cc1cccc(Cl)c1)C2	none
O=C1CC(c2ccccc2)N(C(=O)CNC(=O)c2ccccn2)CCCCCCN1 (stereo not drawn)	none
Cc1ccc(Cn2nnc3c(=O)[nH]c(C4CCN(C(=O)Cc5ccccc5F)CC4)nc32)cc1	none
Fc1ccc2nc(CO[C@H]3CN(CC4CC4)C[C@H]3F)[nH]c2c1	Pf Dd2 growth 11µM
Cc1ncc(CO)c2c1Oc1nc(-c3ccc(Cl)cc3)nc(SCC(=O)N3CCCCC3)c1C2	Pf Dd2 growth 3.2µM
O=C(C1CC1)N1CC(F)(F)C[C@H]1c1nc(-c2ncccn2)no1	none
COc1ccccc1CNc1nc2ccccc2c2nc(-c3cccc(C)c3)nn12	none
COc1ccc(CNC(=O)CC[C@H]2CNC(=O)[C@@H]3[C@@H](CCN3Cc3ccc(C(=O)O)cc3)N2C)cc1	none
Cc1ccc(NC(=O)C2CCCN2S(=O)(=O)c2cccc3nsnc23)c(C)c1 (stereo not drawn)	none
Cc1ccc(C)c(Cn2cc(S(=O)(=O)c3ccc(Cl)cc3)c(=O)c3cc(F)ccc32)c1	none
CCS(=O)(=O)Nc1ccc(C2(C(=O)NCc3cccnc3)CCCCC2)cc1	none
Cc1ccc(C(C)C)c(OCC(=O)Nc2cc(-c3nc4ccccc4[nH]3)ccc2C)c1	Pf Dd2 growth 6.31µM
COc1ccc(-c2cnc(Nc3cc(F)cc(N4CCOCC4)c3)c3c2CCO3)cn1	Pf Dd2 growth 11µM
Cc1cnc(C2CCN(S(=O)(=O)c3ccccc3)C2)n1C(C)C (stereo not drawn)	Pf Dd2 growth 4µM
COc1cc(-c2onc(C)c2C(=O)NCC2CCCO2)cc(OC)c1OC (stereo not drawn)	none
Cc1ccccc1CSc1nc2c(sc3ccccc32)c(=O)n1CCCC(=O)NCCCOC(C)C	Pf Dd2 growth 11µM
Cc1ccc(OCC(=O)N2CCC(Cc3nc(-c4ccccc4)no3)CC2)cc1	none
O=C1NCCCCCCN(Cc2ccncc2)[C@@H]2CN(Cc3ccccn3)CC[C@@H]12	none
Cc1ccc(NC(=O)c2ncn(-c3ccccc3)n2)cc1Cl	none
Cc1ncc2c(c1CNC(=O)Cn1cnc3ccccc3c1=O)CCNC2	none
Cc1ccc(/C=C(\C#N)c2nc3ccccc3c(=O)[nH]2)cc1	none
CC(C)NC(=O)N1CC[C@H](c2nc3ccc(F)cc3[nH]2)C1	none
Cc1cccnc1CN1C[C@@H](F)[C@@H](OCc2nc3ccc(F)cc3[nH]2)C1	none
Cc1noc(C2CCCCCN2C(=O)NCC(C)C)n1 (stereo not drawn)	none
CN(C)C(=O)c1cccnc1OC1CCNCC1	none
CC1(c2ccccc2)N(Cc2ccccc2)C(=O)OC12CCN(C(=O)c1cccc(O)c1)CC2 (stereo not drawn)	none
Cc1ccc(CCNC(=O)c2cc3c(N4CCCC4)nc(C)cn3n2)cc1	none
CCOc1ccccc1CNC(=O)c1cc2cn(C3CCCC3)cc2s1	Pf Dd2 growth 13µM
CC(C)(O)C1CCCN(C(=O)c2cc(COc3cccc(F)c3)[nH]n2)C1 (stereo not drawn)	none
CCOc1ccccc1CNC(=O)c1cc2cn(C(C)C)cc2s1	none
CC(=O)Nc1ccc(CN2CCC3(Cc4ccccc4NC3=O)C2)cc1 (stereo not drawn)	none
COc1ccccc1CC(=O)N1CCC(C2CCN(S(C)(=O)=O)CC2)C1 (stereo not drawn)	none
COCCN1CCNc2cc(Nc3cccc(OC)c3)ncc2C1	none
O=C(NCCn1cnc2ccccc21)C1CC(=O)N(c2n[nH]c3ccccc23)C1 (stereo not drawn)	none
COCCNc1ncccc1-c1noc([C@@H]2CCCN2Cc2cc(OC)c(OC)c(OC)c2)n1	none
COc1nc2c(cc1CNC(=O)C1CCCC1)C(=O)N(CCc1ccccn1)C2	none
CCOc1ccc(S(=O)(=O)c2cn(Cc3ccccc3C)c3ccc(OC)cc3c2=O)cc1	Pf Dd2 growth 4.5µM
Cc1ccc2nc(C3CCCN(CC4CCCC4)C3)[nH]c(=O)c2c1 (stereo not drawn)	Pf Dd2 growth 8.91µM!
Cn1ccnc1C(=O)N1CCC(Oc2cccc(F)c2)C1 (stereo not drawn)	Pf Dd2 growth 7.9µM
CN(C)[C@@H]1CN(C(=O)c2ccc(C#N)cc2)CC[C@]1(O)c1ccccc1	none
